Reference: PubChem BioAssay (NCI)
Values joined by “and” are separate entries in the source; they are usually repeats but may differ in a detail not shown here. Equal values may be shown once. This is part of a sample that, as a whole, favours compounds with a hit. Of some 83,000 tested, about 20% had one in any assay.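 For each line, cells grew in 96-well plates with the test compound present at a single concentration for 48 hours.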 A number with no mark means an inactive call. Active and inactive are the calls of the source.

tested on: HL-60(TB) leukemia; test: NCI-60 one-dose screen, 48 h (100 = growth as untreated, 0 = no growth, -100 = all killed); conditions: 2.5 µM
Method: Growth inhibition of the HL-60(TB) human tumor cell line is measured as a screen for anti-cancer activity. Cells are grown in 96 well plates and exposed to the test compound for 48 hours. Compounds are tested at a single concentration, which is 10^-5 M for most compounds. The reported endpoint is percent growth (GI% or GIPRCNT), where numbers from 0 - 100% represent growth inhibition, and numbers from -100% - 0 represent cell death. For example, a value of 40 represents 60% growth inhibition. A value of 0 means no net growth occurred over the course of the experiment. A value of -40 indicates 40% of cells at the beginning of the experiment died by the end of the experiment. A value of -100 means all cells are dead at the end of the experiment.
NCI-60 Human Tumor Cell Lines Screen was performed using the standard one-dose NCI protocol, which is described in more detail at https://dtp.cancer.gov/discovery_development/nci-60/default.htm.
Compounds with GIPRCNT values below 10 were considered active. Activity score was based on GIPRCNT using the following formula: […]
Score is 0 for GIPRCNT values of 100 or above, 50 for GIPRCNT values of 0, and 100 for GIPRCNT values of -100.

Row | SMILES | growth
1 | CN(Cc1cnc2nc(N)nc(N)c2n1)c1ccc(C(=O)N[C@@H](CCC(=O)O)C(=O)O)cc1 | 27%

same assay, conditions: 10 µM

Row | SMILES | growth
2 | CC(C)(C)c1cc(NC(=O)Cc2ccc(-c3cnc4cc(-c5cnn(CCN6CCOCC6)c5)ccc4n3)cc2)no1 | 4.17% (active)
3 | CN(Cc1cnc2nc(N)nc(N)c2n1)c1ccc(C(=O)N[C@@H](CCC(=O)O)C(=O)O)cc1 | 24.1%

same assay, conditions: 10 µM unless noted

Row | SMILES | growth
4 | CCOC(=O)c1cc(-c2ccc([N+](=O)[O-])cc2)n(-c2ccc(C(=O)O)c(O)c2)c1C | 31%
5 | OCCN(CCO)c1ccc2ccccc2c1 | 87.9%
6 | CCCC(=O)Oc1ccc(/C(=C(\C)c2ccccc2)c2ccc(OCCN(CC)CC)cc2)cc1 | 39.2%
7 | Cc1cc2nc3c4cc(O)ccc4n(CCN(C)C)c3nc2cc1C | 7.36% (active)
8 | COc1ccc(CC(C#N)c2ccc(Cl)cc2)cc1 (stereo unspecified) | 84%
9 | CC(O)c1cnc(/C=C2\SC(=S)N(Cc3ccccc3)C2=O)s1 (stereo unspecified) | 20.4%
10 | NS(=O)(=O)c1ccc(-n2nc(-c3ccc(Br)cc3)ccc2=O)cc1 | 88.5% [100 µM]
11 | COc1cc2nc(-c3ccc(C(F)(F)F)cc3)cc(OCCCN3CCCCC3)c2cc1OC | 25%
12 | O=C1CC(=O)N(C(=O)c2nn(-c3ccc(Cl)cc3)cc2O)N1 | 4.53% (active)
13 | O=S(=O)(c1ccc(NC(=S)NC23CC4CC(CC(C4)C2)C3)cc1)N1CCCCC1 | -29.2% (active)
14 | CCOc1cc(CCNS(=O)(=O)c2ccc(C)cc2)c(C(C)=O)cc1OCC | 46.5% [100 µM]
15 | Cc1cc2c(O)c(-c3cc(Cl)ccc3Cl)c3sc(=O)oc3c2cc1C | 64.1%
16 | COc1cccc(C(=O)NNc2nc(N3CCOCC3)nc(N3CCN(C(c4ccccc4)c4ccccc4)CC3)n2)c1 | 76.4%
17 | O=c1oc2ccc(-c3ccc(F)cc3F)cc2c(=O)n1-c1ccc(Cl)c(C(F)(F)F)c1 | 1.69% (active)
18 | O=c1cc(/C=N\Nc2nc(-c3ccc(Cl)cc3Cl)cs2)c2cc(Cl)ccc2o1 | 92.3%
19 | CC(C)CCC[C@@H](C)[C@H]1CC[C@H]2[C@@H]3CC=C4C[C@@H](C(C(=O)O)C(=O)O)CC[C@]4(C)[C@H]3CC[C@]12C | -44.4% (active)
20 | COC(=O)c1cc(=O)nc(N/N=C/c2ccccc2O)s1 | 87.3%
21 | O=[N+]([O-])c1ccc(Sc2ccncn2)c([N+](=O)[O-])c1 | 16.8%
22 | CCCCOC1NC(=O)NC(=O)C1(F)C(=O)OCC (stereo unspecified) | 63.5%

Row | SMILES | growth
23 | COc1cccc(-c2nc3sccn3c2-c2ccnc(NCCCNS(=O)(=O)c3ccc(C(F)(F)F)cc3)c2)c1 | 47.8%
24 | O=C(Nc1ccc2ncnc(Nc3ccc(F)c(Cl)c3)c2c1)c1ccccc1 | 82.2%
25 | CC(=O)Nc1nc2ccc(NS(=O)(=O)c3cccc4c(N(C)C)cccc34)cc2[nH]1 | 27.8%
26 | COc1cc(NCCCCCCCNC(C)C)c2nccc(C)c2c1 | 75.1% and 102%
27 | Cc1nc2sc(C(=O)Nc3ccccc3)c(N)c2cc1C(=O)c1ccccc1 | 21.8%
28 | c1ccc2cc3nc4cc5ccccc5cc4nc3cc2c1 | 90.5%
29 | O=C(Nc1ccc(OS(=O)(=O)Cc2ccccc2)cc1)C12CC3CC(CC(C3)C1)C2 | 60.5%
30 | COc1ccc(-c2nn(-c3ccccc3)cc2/C=C2/SC(=S)N(C)C2=O)cc1 | 95.8%
31 | C=C(C)[C@@H]1CCC[C@]2(COS(=O)(=O)c3ccc(C)cc3)CC[C@]3(C)[C@@H](CC[C@@H]4[C@@]5(C)CCCNC(C)(C)[C@@H]5CC[C@]43C)[C@@H]12 | -35% (active)
32 | O=C1NC(=S)S/C1=C\c1cc(Br)ccc1O | 83.9%
33 | CN(C)CCCOc1ccc(OCCCN(C)C)c2c1C(=O)c1ccccc1C2=O | 5.97% (active)
34 | COc1ccc(NC(=O)C2c3ccccc3C(=O)N(CC(C)C)C2c2cccs2)cc1 (stereo unspecified) | 90%
35 | S=C(S)NCCc1c[nH]c2ccccc12 | 91.4%
36 | NC(=O)c1n[nH]n2c1nc(=O)c1c3c(sc12)CCCC3 | 99.9%
37 | OCCCCCCNc1ncnc2cc(Cl)ccc12 | 88.9%
38 | Cc1c(Cc2ccccc2)c(=O)oc2c(C)c(OCC(=O)n3nc(C#N)cc3N)ccc12 | 101%
39 | O=c1c2cccc3c(Nc4ccc(F)cc4)ccc(c32)c2nc3ccccc3n12 | 124%
40 | O=C(/C=C/C=C/c1ccccc1)c1ccco1 | -38.2% (active)

same assay, conditions: 30 µM

Row | SMILES | growth
41 | CC(C)(C)c1cc(NC(=O)Cc2ccc(-c3cnc4cc(-c5cnn(CCN6CCOCC6)c5)ccc4n3)cc2)no1 | 6.45% (active)
